Screening results: PubChem, NMMLSC
RGS4-Gao reg: modulators of RGS4 binding to Galphao, primary screen, biochemical, multiplexed bead flow cytometry | Guanine nucleotide-binding protein G(o) subunit alpha (Homo sapiens), P09471 | actives lie on both sides | binding response (% of control), % at 10 µM | 220,000 compounds, 0.33% hits | AID 1415, 2008; in the data active = binding response below about 49% or above about 150%; inactive = in between;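 also: fluorescent Galphao activated with aluminum fluoride binding bead-coupled RGS4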
Target sequence (P09471 whole entry, looked up): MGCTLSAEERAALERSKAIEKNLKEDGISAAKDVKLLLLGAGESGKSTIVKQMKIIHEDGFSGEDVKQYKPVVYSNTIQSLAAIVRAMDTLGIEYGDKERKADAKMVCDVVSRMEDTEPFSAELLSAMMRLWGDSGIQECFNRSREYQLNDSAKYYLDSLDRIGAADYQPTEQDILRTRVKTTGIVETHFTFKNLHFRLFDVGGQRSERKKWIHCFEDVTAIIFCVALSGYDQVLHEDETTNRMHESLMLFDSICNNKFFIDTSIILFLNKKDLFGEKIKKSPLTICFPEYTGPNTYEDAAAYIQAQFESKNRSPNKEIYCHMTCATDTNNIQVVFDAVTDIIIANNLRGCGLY
RGS16-Gao: modulators of RGS16 binding to Galphao, primary screen, biochemical, human proteins, multiplexed bead flow cytometry; Regulator of G-protein signaling 16 (Homo sapiens) + Guanine nucleotide-binding protein …; AID 1441, 2008; bead-based flow cytometry RGS16-Galphao binding, fluorescence; actives lie on both sides; 220,000 compounds, 0.38% hits; binding response (% of control), % at 10 µM;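 also: Galphao activated by GDP with aluminum fluoride before binding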
RGS8-Gao reg: RGS8-Galphao binding modulators, primary screen, biochemical, multiplexed bead flow cytometry; Guanine nucleotide-binding protein G(o) subunit alpha (Homo sapiens), P09471; actives lie on both sides; response (percent of control binding), % at 10 µM; 220,000 compounds, 0.34% hits; AID 1423, 2008; in the data active = response below about 60% or above about 140%; inactive = in between;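 also: Galphao activated as the GDP aluminium fluoride complex binding bead-coupled RGS8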
GSH bead fluor: compound fluorescence on glutathione beads, profiling panel, artefact control, biophysical, 488/530 nm, flow cytometry. GSH beads flow cytometry, compound fluorescence 488/530 nm; stronger effect = higher value. fluorescence (KMESF) at 10 µM. 190,000 compounds, 0.25% hits. AID 1776, 2009; in the data active = fluorescence above about 89;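 also: glutathione beads carrying GST-tagged Bcl family fusion proteins plus one bare bead set; values are compound well signal with DMSO vehicle wells as background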
RGS7-Gao reg: RGS7-Galphao binding modulators, primary screen, biochemical, multiplexed bead flow cytometry; binding response (% of control), % at 10 µM; actives lie on both sides; 220,000 compounds, 0.35% hits; in the data active = binding response below about 49% or above about 150%; inconclusive = no clear call, values can overlap the other calls; inactive = in between;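 also: fluorescent Galphao held in activated GDP-AlF4 state binding bead-coupled RGS7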
Avidin fluor: green autofluorescence of compounds with avidin beads – biophysical, 488/530 nm, flow cytometry, artefact control, profiling panel; compound fluorescence 488/530 nm; stronger effect = higher value; 220,000 compounds, 0.38% hits; fluorescence (KMESF) at 10 µM; in the data active = fluorescence above about 47
RGS4-Gao HTS: modulators of RGS–Galpha-o binding, primary screen, biochemical, multiplexed beads, flow cytometry, RGS4/7/8/16/19; 1,600 compounds, 99% hits; shares compounds with RGS16-Gao; RGS4–Galpha-o binding response, % at 10 µM; multiplexed bead flow cytometry;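 also: fluorescently labeled Galpha-o bound to GDP with aluminium fluoride binding biotinylated RGS beads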
Biotin-avidin: disruption of biotin probe capture by avidin, counter-screen for RGS protein interaction modulators, biochemical, flow cytometry, bead-based; AID 1783, 2009; shares compounds with RGS16-Gao; inhibition, % at 10 µM; 1,700 tested, under 10 active; streptavidin beads, fluorescein-biotin binding;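 active = inhibition above 50%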;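 also: median green fluorescence of gated singlet beads compared with DMSO control wells; 0% = DMSO wells and 100% = complete loss of bead fluorescence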
RGS8-Gao single: RGS8-Galphao binding modulators, confirmation, biochemical, multiplexed bead flow cytometry, single concentration. shares compounds with RGS16-Gao. bead-based flow cytometry RGS8-Galphao binding, fluorescence; actives lie on both sides. binding response (% of control), % at 10 µM. 1,700 compounds, 3% hits. AID 1836, 2009; in the data active = binding response below about 72% or above about 130%; inactive = in between;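 also: Galphao activated as GDP AlF4 complex before binding bead RGS8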
RGS7-Gao single: RGS7-Galphao binding modulators, confirmation, biochemical, multiplexed bead flow cytometry, single concentration; shares compounds with RGS16-Gao; bead-based flow cytometry RGS7-Galphao binding; actives lie on both sides; response (percent of control binding), % at 10 µM; 1,700 compounds, 7.8% hits; in the data active = response below about 75% or above about 130%; inactive = in between;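 also: fluorescent Galphao activated with GDP and aluminum fluoride binding bead-coupled RGS7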
RGS16-Gao conf: modulators of RGS16-Galphao protein binding, confirmation, biochemical, single concentration, multiplexed bead flow cytometry; shares compounds with RGS16-Gao; bead-based flow cytometry; actives lie on both sides; response (% of control binding), % at 10 µM; 1,700 compounds, 4% hits; AID 1838, 2009; in the data active = response below about 74% or above about 130%; inactive = in between;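 also: Galphao activated as the GDP aluminium fluoride complex binding bead-coupled RGS16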
RGS4-Gao confirm: modulators of RGS4-Galphao protein binding, confirmation, biochemical, single concentration, multiplexed bead flow cytometry. shares compounds with RGS16-Gao. actives lie on both sides. binding response (% of control), % at 10 µM. 1,700 compounds, 4% hits. AID 1840, 2009; in the data active = binding response below about 74% or above about 130%; inactive = in between
RGS19-Gao conf: regulators of RGS19-Galphao binding, confirmation, biochemical, single point, multiplexed bead flow cytometry; 1,700 compounds, 5% hits; shares compounds with RGS16-Gao; response (percent of control binding), % at 10 µM; bead-based flow cytometry RGS19-Galphao binding; actives lie on both sides; in the data active = response below about 50% or above about 160%; inactive = in between;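 also: 100% = no compound control and 0% = blank background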
Target sequence (P09471 whole entry, looked up): as above
Target sequence (P49795 whole entry, looked up): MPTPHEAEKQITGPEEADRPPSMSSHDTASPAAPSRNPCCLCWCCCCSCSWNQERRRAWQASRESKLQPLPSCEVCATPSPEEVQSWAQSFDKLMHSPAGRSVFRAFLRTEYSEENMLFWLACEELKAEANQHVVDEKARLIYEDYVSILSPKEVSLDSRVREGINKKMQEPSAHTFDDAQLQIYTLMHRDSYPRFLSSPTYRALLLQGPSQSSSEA
* = called active by the depositor; [ ] = dose if it differs, or a comment. Sampled rows, rich in hits. Any-hit rate of the full collection: about 1.2%. Unless noted, no rule for the calls is given here.

Screening CCC(C)(C)n1nnnc1CN1CCSCC1 returned RGS4-Gao reg 158*[activator], RGS16-Gao -49, RGS8-Gao reg 125, GSH bead fluor 34, RGS7-Gao reg 129, Avidin fluor 2, Biotin-avidin 2, RGS8-Gao single 102, RGS7-Gao single 104, RGS16-Gao conf 100, RGS4-Gao confirm 103 and RGS19-Gao conf 96.
Cc1cccc(-n2ncc3c(N4CCOCC4)ncnc32)c1 was read as RGS4-Gao reg 65, RGS16-Gao 9, RGS8-Gao reg 59*, GSH bead fluor 17, RGS7-Gao reg 63, Avidin fluor 3, RGS4-Gao HTS 65*, Biotin-avidin 2, RGS8-Gao single 102, RGS7-Gao single 105, RGS16-Gao conf 103, RGS4-Gao confirm 105 and RGS19-Gao conf 93.
`COc1ccc(OC)c(S(=O)(=O)N2CCC(C(=O)NCCc3ccc(OC)c(OC)c3)CC2)c1` gave GSH bead fluor 17, Biotin-avidin 2, RGS8-Gao single 102, RGS7-Gao single 103, RGS16-Gao conf 106, RGS4-Gao confirm 102 and RGS19-Gao conf 117.
CC(C)S(=O)(=O)c1csc(NC(=O)Nc2cc(Cl)ccc2Cl)c1Cl was read as RGS4-Gao reg 100, RGS16-Gao 103, RGS8-Gao reg 100, RGS7-Gao reg inconclusive and Avidin fluor 6.
CCN1CC=C2C(C#N)=C(N)C(C#N)(C#N)C(CCc3ccccc3)C2C1 (stereo unspecified) was read as RGS4-Gao reg 106, RGS16-Gao 104, RGS8-Gao reg 102, GSH bead fluor 5, RGS7-Gao reg 101 and Avidin fluor 7.
Screening COCCCNC(=O)C1CCN(C(=O)c2cc3sccc3n2Cc2ccc(F)cc2)CC1 returned RGS4-Gao reg 99, RGS16-Gao 98, RGS8-Gao reg 100, GSH bead fluor 48, RGS7-Gao reg 96 and Avidin fluor 7.
Screening CC(/C=C/c1ccccc1)=N/NC(=O)CNC(=O)c1ccccc1F returned RGS4-Gao reg 100, RGS16-Gao 102, RGS8-Gao reg 101, GSH bead fluor 11, RGS7-Gao reg 97 and Avidin fluor 14.
CC(C)CCN1CCC(N)=NC1=O was read as RGS4-Gao reg 234*[activator], RGS16-Gao 191*[activator], RGS8-Gao reg 110, GSH bead fluor 35, RGS7-Gao reg 217*[activator], Avidin fluor 26, Biotin-avidin -2, RGS8-Gao single 115, RGS7-Gao single 104, RGS16-Gao conf 116, RGS4-Gao confirm 107 and RGS19-Gao conf 86.
Screening CCCNC(=O)CN(c1cccc(F)c1)S(C)(=O)=O returned RGS4-Gao reg 126, RGS16-Gao 282, RGS8-Gao reg 155*[activator], GSH bead fluor 15, RGS7-Gao reg 117, Avidin fluor 7, RGS4-Gao HTS 126*, Biotin-avidin 2, RGS8-Gao single 103, RGS7-Gao single 106, RGS16-Gao conf 103, RGS4-Gao confirm 102 and RGS19-Gao conf 108.
`Cn1c(=O)c2c(ncn2CC(=O)Nc2ccccc2Sc2ccccc2)n(C)c1=O` gave RGS4-Gao reg 105, RGS16-Gao 104, RGS8-Gao reg 101, GSH bead fluor 15, RGS7-Gao reg 102 and Avidin fluor 14.
CCOCCCNC(=O)/C(C#N)=C/c1ccc(-c2ccc(S(=O)(=O)N3CCOCC3)cc2)o1 was read as RGS4-Gao reg 93, RGS16-Gao 19, RGS8-Gao reg 75, GSH bead fluor 22, RGS7-Gao reg 93 and Avidin fluor 11.
CC(=O)N/N=C(\C)c1cccc(NC(=O)c2cccs2)c1 was read as RGS4-Gao reg -636*, RGS16-Gao 43, RGS8-Gao reg 34*, GSH bead fluor 12, RGS7-Gao reg -112*, Avidin fluor -3, Biotin-avidin 0, RGS8-Gao single 100, RGS7-Gao single 100, RGS16-Gao conf 100, RGS4-Gao confirm 102 and RGS19-Gao conf 110.
Screening CCOC(=O)N1CCN(C(=O)CN(Cc2ccc(Cl)cc2)S(=O)(=O)c2ccc(C)cc2)CC1 returned RGS4-Gao reg 98, RGS8-Gao reg 99, GSH bead fluor 42, RGS7-Gao reg 92, Biotin-avidin -1, RGS8-Gao single 97, RGS7-Gao single 97, RGS16-Gao conf 98, RGS4-Gao confirm 100 and RGS19-Gao conf 93.
